Assay results: ChEMBL document CHEMBL1961873, “Compounds: GSK PKIS; Assays: Nanosyn kinase panel” (2012)

Experiments:
[1] = biological target: T1, Serine/threonine-protein kinase Nek9 (Homo sapiens) (UniProt Q8TD19); details: at 1 µM;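 further: each value is a mean percent inhibition of NEK9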
T1 sequence (whole entry): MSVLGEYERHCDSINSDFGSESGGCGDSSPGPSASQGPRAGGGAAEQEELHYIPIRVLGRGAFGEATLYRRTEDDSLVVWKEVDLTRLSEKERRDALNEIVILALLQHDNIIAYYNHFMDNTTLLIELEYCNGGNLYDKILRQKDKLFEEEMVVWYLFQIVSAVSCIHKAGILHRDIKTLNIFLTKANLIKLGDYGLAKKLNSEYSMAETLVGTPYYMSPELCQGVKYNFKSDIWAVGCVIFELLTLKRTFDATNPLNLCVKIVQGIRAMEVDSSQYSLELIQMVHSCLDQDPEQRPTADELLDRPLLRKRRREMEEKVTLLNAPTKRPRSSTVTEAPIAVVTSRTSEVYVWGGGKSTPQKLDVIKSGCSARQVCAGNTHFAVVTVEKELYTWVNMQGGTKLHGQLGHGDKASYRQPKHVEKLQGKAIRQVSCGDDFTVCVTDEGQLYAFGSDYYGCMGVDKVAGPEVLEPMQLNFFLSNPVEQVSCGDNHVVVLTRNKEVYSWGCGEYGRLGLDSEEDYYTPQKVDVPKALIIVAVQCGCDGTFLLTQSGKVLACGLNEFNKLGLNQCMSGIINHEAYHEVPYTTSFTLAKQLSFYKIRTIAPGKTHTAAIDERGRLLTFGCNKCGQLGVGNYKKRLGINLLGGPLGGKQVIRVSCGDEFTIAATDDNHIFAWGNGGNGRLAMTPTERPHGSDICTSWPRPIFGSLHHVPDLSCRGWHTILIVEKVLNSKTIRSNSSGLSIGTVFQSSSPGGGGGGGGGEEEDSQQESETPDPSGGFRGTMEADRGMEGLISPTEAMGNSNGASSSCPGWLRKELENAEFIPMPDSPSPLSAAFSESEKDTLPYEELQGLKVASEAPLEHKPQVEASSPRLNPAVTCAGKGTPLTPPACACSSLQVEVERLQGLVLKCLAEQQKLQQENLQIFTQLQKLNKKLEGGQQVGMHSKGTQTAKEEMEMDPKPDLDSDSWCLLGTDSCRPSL

[2] = biological target: Serine/threonine-protein kinase PLK1 (Homo sapiens) (UniProt P53350); details: at 0.1 µM
Serine/threonine-protein kinase PLK1 (Homo sapiens), sequence (P53350 whole entry): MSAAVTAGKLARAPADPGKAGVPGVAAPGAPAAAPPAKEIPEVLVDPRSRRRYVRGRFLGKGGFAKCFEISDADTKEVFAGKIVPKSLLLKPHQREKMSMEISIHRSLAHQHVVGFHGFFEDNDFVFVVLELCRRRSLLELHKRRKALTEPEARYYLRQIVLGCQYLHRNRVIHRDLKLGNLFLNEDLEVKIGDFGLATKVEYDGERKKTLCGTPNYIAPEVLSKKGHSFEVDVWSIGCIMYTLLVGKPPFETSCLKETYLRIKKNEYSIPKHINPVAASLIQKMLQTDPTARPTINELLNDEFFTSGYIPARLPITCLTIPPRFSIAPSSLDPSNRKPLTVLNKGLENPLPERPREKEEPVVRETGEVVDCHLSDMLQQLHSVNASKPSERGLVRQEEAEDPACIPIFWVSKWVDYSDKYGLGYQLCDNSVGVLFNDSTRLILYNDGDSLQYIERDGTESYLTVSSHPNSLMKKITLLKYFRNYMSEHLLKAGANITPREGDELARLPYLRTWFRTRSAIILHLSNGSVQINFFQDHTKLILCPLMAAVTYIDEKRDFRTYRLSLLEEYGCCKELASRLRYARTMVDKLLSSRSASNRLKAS

[3] = biological target: Serine/threonine-protein kinase PLK1 (Homo sapiens) (UniProt P53350); details: at 1 µM
[4] = biological target: T2, Dual specificity protein kinase TTK (Homo sapiens) (UniProt P33981); details: at 0.1 µM
T2 sequence (whole entry): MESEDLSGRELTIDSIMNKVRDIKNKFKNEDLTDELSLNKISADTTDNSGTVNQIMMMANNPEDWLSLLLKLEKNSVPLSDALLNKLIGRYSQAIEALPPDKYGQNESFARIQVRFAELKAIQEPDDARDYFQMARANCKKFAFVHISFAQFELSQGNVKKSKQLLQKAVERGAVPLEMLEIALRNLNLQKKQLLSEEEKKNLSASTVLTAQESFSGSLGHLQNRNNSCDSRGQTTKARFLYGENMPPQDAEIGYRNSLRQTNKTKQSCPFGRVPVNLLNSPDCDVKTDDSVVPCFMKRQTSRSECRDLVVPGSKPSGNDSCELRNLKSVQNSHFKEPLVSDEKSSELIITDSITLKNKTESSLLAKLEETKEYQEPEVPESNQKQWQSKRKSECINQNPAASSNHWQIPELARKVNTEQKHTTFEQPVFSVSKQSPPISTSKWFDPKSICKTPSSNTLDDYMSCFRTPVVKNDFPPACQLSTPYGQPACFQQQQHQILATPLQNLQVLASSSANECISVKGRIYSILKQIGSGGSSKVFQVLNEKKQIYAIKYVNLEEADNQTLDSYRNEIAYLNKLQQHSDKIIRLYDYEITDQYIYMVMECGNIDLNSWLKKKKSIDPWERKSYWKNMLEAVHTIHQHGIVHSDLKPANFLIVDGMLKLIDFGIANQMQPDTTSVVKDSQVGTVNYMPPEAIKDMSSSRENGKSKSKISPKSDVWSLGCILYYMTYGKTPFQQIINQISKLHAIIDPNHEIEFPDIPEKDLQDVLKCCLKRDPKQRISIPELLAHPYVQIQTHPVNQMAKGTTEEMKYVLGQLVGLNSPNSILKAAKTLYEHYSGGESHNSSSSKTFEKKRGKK

[5] = system: T3, Receptor-type tyrosine-protein kinase FLT3 (Homo sapiens), P36888 [D835Y]; details: at 1 µM
T3 sequence (whole entry): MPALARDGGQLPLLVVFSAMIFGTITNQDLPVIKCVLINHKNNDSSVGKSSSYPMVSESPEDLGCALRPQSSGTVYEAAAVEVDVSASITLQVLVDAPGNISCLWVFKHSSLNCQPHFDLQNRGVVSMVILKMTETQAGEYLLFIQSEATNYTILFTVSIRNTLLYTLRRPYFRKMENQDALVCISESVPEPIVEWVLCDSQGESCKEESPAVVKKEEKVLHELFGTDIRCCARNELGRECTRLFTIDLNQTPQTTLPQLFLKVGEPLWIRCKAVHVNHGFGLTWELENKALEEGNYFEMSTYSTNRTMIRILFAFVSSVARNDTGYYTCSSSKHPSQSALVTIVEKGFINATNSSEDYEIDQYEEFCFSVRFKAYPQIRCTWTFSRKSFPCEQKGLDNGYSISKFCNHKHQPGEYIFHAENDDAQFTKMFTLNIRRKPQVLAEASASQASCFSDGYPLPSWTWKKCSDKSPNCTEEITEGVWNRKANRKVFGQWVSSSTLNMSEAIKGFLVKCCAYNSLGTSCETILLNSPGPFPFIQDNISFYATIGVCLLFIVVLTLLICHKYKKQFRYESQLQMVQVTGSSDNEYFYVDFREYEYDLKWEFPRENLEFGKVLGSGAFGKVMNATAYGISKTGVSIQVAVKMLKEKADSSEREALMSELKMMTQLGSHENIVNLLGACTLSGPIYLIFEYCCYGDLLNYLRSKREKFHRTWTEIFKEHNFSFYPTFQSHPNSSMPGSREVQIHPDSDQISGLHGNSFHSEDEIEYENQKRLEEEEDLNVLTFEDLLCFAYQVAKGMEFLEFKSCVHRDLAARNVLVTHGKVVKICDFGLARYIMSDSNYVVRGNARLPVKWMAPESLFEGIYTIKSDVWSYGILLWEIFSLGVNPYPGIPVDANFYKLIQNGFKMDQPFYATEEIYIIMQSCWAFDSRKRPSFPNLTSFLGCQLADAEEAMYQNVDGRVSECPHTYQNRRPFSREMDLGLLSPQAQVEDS

[6] = biological target: Vascular endothelial growth factor receptor 3 (Homo sapiens) (UniProt P35916); details: at 0.1 µM
Vascular endothelial growth factor receptor 3 (Homo sapiens), sequence (P35916 whole entry): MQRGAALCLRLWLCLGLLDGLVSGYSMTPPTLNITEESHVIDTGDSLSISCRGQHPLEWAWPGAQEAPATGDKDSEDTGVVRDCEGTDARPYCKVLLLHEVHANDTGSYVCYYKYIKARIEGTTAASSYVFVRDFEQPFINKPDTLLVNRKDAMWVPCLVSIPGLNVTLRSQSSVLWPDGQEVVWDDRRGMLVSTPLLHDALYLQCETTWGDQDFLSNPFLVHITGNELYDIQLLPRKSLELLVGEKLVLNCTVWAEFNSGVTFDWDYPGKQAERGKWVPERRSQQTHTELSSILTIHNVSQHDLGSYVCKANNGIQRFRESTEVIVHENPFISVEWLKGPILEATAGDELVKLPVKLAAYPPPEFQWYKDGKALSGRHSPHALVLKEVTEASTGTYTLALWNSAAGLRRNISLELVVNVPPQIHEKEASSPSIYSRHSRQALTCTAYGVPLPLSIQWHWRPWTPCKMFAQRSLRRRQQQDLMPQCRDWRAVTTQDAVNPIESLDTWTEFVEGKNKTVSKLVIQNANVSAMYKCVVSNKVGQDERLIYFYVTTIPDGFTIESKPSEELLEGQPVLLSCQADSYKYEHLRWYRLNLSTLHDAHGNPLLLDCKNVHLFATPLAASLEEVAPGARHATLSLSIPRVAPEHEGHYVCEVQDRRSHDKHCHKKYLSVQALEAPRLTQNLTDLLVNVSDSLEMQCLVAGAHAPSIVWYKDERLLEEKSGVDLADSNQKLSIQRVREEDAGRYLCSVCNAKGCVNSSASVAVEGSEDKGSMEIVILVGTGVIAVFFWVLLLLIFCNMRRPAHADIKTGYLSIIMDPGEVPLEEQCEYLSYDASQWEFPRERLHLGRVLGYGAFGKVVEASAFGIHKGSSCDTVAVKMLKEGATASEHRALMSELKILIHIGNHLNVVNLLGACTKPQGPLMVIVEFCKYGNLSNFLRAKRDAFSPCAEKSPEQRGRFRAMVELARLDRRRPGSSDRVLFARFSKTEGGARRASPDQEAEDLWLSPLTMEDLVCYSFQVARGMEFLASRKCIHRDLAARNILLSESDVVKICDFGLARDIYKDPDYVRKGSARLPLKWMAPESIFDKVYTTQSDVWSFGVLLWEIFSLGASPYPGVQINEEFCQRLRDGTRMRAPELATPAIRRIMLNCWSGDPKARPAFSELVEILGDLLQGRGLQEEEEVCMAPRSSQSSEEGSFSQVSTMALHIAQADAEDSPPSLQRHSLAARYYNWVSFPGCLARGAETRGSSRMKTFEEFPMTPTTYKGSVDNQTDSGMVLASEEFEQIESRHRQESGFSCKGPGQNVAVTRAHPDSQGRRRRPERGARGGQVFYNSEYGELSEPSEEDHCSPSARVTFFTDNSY

[7] = biological target: Vascular endothelial growth factor receptor 3 (Homo sapiens) (UniProt P35916); details: at 1 µM
[8] = biological target: Macrophage colony-stimulating factor 1 receptor (Homo sapiens) (UniProt P07333); details: at 0.1 µM
Macrophage colony-stimulating factor 1 receptor (Homo sapiens), sequence (P07333 whole entry): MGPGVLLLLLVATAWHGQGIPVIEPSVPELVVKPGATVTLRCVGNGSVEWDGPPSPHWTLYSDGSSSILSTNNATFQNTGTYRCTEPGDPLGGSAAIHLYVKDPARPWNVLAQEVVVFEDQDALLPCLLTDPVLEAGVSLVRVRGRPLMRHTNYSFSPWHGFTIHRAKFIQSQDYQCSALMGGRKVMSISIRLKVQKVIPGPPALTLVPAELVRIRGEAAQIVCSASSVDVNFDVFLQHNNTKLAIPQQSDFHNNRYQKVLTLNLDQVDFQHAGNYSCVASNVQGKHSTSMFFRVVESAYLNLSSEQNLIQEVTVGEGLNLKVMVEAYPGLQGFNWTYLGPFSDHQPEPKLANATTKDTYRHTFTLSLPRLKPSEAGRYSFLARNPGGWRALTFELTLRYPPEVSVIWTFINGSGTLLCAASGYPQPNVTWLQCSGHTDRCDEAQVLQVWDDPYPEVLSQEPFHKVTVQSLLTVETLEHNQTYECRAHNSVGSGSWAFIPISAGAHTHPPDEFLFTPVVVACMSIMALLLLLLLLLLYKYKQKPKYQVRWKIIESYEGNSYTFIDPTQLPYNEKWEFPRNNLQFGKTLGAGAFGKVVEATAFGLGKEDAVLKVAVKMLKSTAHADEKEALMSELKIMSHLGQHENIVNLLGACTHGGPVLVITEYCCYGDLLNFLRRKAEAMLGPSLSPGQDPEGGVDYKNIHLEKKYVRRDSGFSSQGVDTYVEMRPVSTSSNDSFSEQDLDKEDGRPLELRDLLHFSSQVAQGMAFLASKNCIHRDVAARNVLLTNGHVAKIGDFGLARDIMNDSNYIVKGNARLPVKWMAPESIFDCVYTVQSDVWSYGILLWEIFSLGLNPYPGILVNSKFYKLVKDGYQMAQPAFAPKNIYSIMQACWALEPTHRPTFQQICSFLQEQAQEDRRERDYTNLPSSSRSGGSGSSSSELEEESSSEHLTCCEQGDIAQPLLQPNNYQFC

[9] = biological target: Macrophage colony-stimulating factor 1 receptor (Homo sapiens) (UniProt P07333); details: at 1 µM
[10] = biological target: Tyrosine-protein kinase Fyn (Homo sapiens) (UniProt P06241); details: at 0.1 µM
Tyrosine-protein kinase Fyn (Homo sapiens), sequence (P06241 2-537 limits assumed): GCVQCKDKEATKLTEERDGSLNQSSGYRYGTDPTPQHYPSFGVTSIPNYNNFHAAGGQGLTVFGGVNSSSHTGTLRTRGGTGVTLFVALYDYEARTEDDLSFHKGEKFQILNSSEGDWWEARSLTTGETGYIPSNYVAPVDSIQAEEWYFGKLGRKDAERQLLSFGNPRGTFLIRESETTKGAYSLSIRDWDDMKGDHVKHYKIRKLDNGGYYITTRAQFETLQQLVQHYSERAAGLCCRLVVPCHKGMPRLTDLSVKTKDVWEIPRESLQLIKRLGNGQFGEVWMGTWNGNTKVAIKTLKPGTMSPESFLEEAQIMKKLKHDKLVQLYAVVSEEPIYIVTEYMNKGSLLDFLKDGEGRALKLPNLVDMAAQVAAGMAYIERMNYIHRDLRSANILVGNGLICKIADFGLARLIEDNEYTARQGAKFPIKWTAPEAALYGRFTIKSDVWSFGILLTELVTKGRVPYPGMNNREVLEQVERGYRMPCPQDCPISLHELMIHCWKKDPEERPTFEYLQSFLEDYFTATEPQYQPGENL

Compound	inhibition [1] [%]	inhibition [2] [%]	inhibition [3] [%]	inhibition [4] [%]	inhibition [5] [%]	inhibition [6] [%]	inhibition [7] [%]	inhibition [8] [%]	inhibition [9] [%]	inhibition [10] [%]
CCn1c(-c2nonc2N)nc2cncc(C(=O)N3CCNCC3)c21	5.61	5.97	14.3	12.2	-1.93	5.86	7.52	4.42	5.74	2.61
CC1=C(C(=O)Nc2ccc3[nH]ncc3c2)C(c2ccc3ccccc3c2)CC(=O)N1 (stereo not given)	2.05	2.98	1.98	5.26	1.5	1.27	3.27	7.17	2.62	2
CCn1c(-c2nonc2N)nc2ccncc21	5.33	1.68	2.44	3.2	0.13	2.12	2.74	0.3	0	2.62
O=C(Nc1n[nH]c2nc(-c3ccco3)c(Br)cc12)C1CC1	3.52	4.46	4.35	4.94	5.36	1.95	9.43	0.44	1.78	3.33
Fc1cccc(COc2ccc(Nc3ncnc4sc(-c5cccs5)cc34)cc2Cl)c1	2.21	1.64	2.97	2.43	4.36	3.77	3.65	0.1	11.2	1.11
CC(=O)Nc1cccc(C#Cc2cncnc2Nc2ccc(OCc3cccc(F)c3)c(Cl)c2)n1	2.5	-3.77	-3.29	-1.68	2.36	-1.2	-2.96	0.5	-0.39	1.08
COC(=O)Nc1nc2cc(Oc3cccc(NC(=O)Nc4cc(C(F)(F)F)ccc4F)c3)ccc2[nH]1	0.95	1.57	0.56	0.37	0.94	1.33	11.4	4.37	27.8	1.12
CC(C)=Cc1cccc2c1/C(=N/Nc1ccc(S(N)(=O)=O)cc1)C(=O)N2	1.52	-0.43	0.59	11.7	66.6	4.82	46.6	41.8	86.8	4.49
COc1cc2ncn(-c3cc(OCc4ccccc4Cl)c(C(N)=O)s3)c2cc1OC	55.5	93.8	96.3	2.78	9.43	11.9	54.8	1.91	23.7	2.79
CCn1c(-c2nonc2N)nc2c(N3CCCC3)nccc21	1.67	1.87	-0.08	9.05	-4.08	2.79	3.38	-0.51	0.02	-0.01
Cc1nn(C)c2cc(N(C)c3ccnc(Nc4cccc(S(N)(=O)=O)c4)n3)ccc12	13.1	2.85	3.39	13	11.9	15.6	62.9	75.5	93.9	4.56
N#Cc1c(NC(=O)c2cccc3ccccc23)sc2c1CCCC2	4.88	3.77	9.99	11.9	-2.86	0.07	-3.88	0.85	1.31	2.07
COc1ccccc1Nc1ncc(-c2ccccc2)o1	5.41	4.91	4.18	10.2	25.5	3.38	9.85	12	53.5	4.02
Cc1nnc(-c2ccc(C)c(-c3ccc(C(=O)Nc4cccc(C#N)c4)cc3)c2)o1	6.96	2.65	1.18	3.88	1.89	-1.08	1.02	-0.4	0.77	3.8
CC1=C(C(=O)Nc2ccc3[nH]ncc3c2)C(c2ccc(F)cc2)NC(=O)N1 (stereo not given)	3.09	2.01	1.91	3.79	-1.48	18.2	15.4	1.12	0.9	1.72
NC(=O)c1cccc(Nc2nccc(Nc3cccc4[nH]ncc34)n2)c1	7.1	-1.69	3.37	-7.5	37.5	5.01	33.4	3.46	34.1	85.9
COc1ccc(-c2coc3ncnc(N)c23)cc1	6.24	3.82	3.47	10.9	-3.79	0.69	-0.08	4.17	2.83	0.65
